These results are taken from PubChem BioAssay (NCATS).

Records with an inconclusive call do not appear. Active and inactive are the calls of the source. Calls come from the whole dose curve; as a rule, active = well fitted cell-killing curve with a large enough effect; inconclusive = small, poorly fitted or top-dose-only effect, or effect the other way; inactive = flat fitted curve, though single readings scatter.

What all share (test): Primary qHTS to identify gynecologic anti-cancer compounds using libraries of approved drugs and bioactive compounds (AID 1345084); note: nearly all actives have a fitted effect of over 55% in size
(In general: Quantitative high-throughput screening tests each substance at several concentrations.)

The test system of one experiment is CASKI. The following applies: Gynecologic cancer cell panel viability, ATPlite luminescence, 48 h; series mostly up to 57.5 µM. Summed up:
(§1)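 Measured: luminescence after ATPlite addition (15 min, RT). Exposure: 48 h, 37 C, 5% CO2.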
For orientation: Cellular ATP, detected with luciferase, serves as a proxy for viable cell number.

The next experiment deals with Es-2. The conditions noted are these: Gynecologic cancer cell panel viability, ATPlite luminescence, 48 h; series mostly up to 57.5 µM. In outline: as §1
Another experiment concerns HeLa. The conditions noted are these: Gynecologic cancer cell panel viability, ATPlite luminescence, 48 h; series mostly up to 57.5 µM. In outline: as §1
In another experiment the test system is Hek293T. The following applies: Gynecologic cancer cell panel viability, ATPlite luminescence, 48 h, control line for the selectivity index; series mostly up to 57.5 µM. Summed up: as §1
The test system of another experiment is JEG-3. The conditions noted are these: Gynecologic cancer cell panel viability, ATPlite luminescence, 48 h; series mostly up to 57.5 µM. In outline:
as §1

The test system of another experiment is OV90. The conditions noted are these: Gynecologic cancer cell panel viability, ATPlite luminescence, 48 h; series mostly up to 57.5 µM. Summed up: as §1
A further experiment deals with PA-1. The conditions noted are these: Gynecologic cancer cell panel viability, ATPlite luminescence, 48 h; series mostly up to 57.5 µM. In outline: as §1
For the next experiment, the system named is Tov-21-G. The following applies: Gynecologic cancer cell panel viability, ATPlite luminescence, 48 h; series mostly up to 57.5 µM. Summed up: as §1
For another experiment, the system named is Tov112D. The conditions noted are these: Gynecologic cancer cell panel viability, ATPlite luminescence, 48 h; series mostly up to 57.5 µM. In outline: as §1
Another experiment concerns SKOV3. The conditions noted are these: Gynecologic cancer cell panel viability, ATPlite luminescence, 48 h; series mostly up to 57.5 µM. Summed up: as §1
Potency is the fitted concentration of half-maximal effect.

As for `CC(=O)O[C@]1(C(C)=O)CC[C@H]2[C@@H]3C=C(C)C4=CC(=O)CC[C@]4(C)[C@H]3CC[C@@]21C`, the Potency result in the experiment on CASKI, in the experiment on Es-2, with HeLa, in the experiment on Hek293T, in the experiment on JEG-3 and in the experiment with OV90 was “inactive” throughout. Besides, the Potency entry in the experiment on PA-1, in the experiment with Tov-21-G and with Tov112D was “inactive” throughout.

As for `C#C[C@]1(O)CC[C@H]2[C@@H]3CCC4=CC(=O)CC[C@@H]4[C@H]3CC[C@@]21CC`, the Potency entry in the experiment on CASKI, in the experiment with Es-2, in the experiment with Hek293T, with JEG-3, with OV90 and with SKOV3 was “inactive” each time. The Potency result with Tov-21-G and in the experiment on Tov112D was “inactive” throughout. For the same compound, the Potency with HeLa was 3.55 µM (active).

For `O=C(CN1CCN(Cc2ccc3c(c2)OCO3)CC1)N1c2ccccc2Sc2ccccc21`, the Potency result in the experiment on CASKI, with Es-2, in the experiment with HeLa, with Hek293T, in the experiment on JEG-3 and in the experiment on OV90 was “inactive” throughout. For the same compound, the Potency entry in the experiment with PA-1, in the experiment with Tov-21-G and in the experiment with Tov112D was “inactive” in each case.

Take `CC(C)(C)NC[C@H](O)COc1cccc2c1CCCC2=O`: the Potency result with CASKI, with Es-2, with HeLa, with Hek293T, in the experiment on JEG-3 and with OV90 was “inactive” in each case. The Potency result in the experiment on PA-1, in the experiment with Tov-21-G and in the experiment with Tov112D was “inactive” in each case.

Consider `CCCCN=C(N)N=C(N)N`, for which the Potency result with CASKI, in the experiment on Es-2, in the experiment on HeLa, in the experiment on Hek293T, in the experiment with JEG-3 and in the experiment on OV90 was “inactive” each time. The Potency result with PA-1, with Tov-21-G and in the experiment with Tov112D was “inactive” each time.

Turning to `CNCCc1ccccn1`, the Potency entry in the experiment with CASKI, with Es-2, with HeLa, with Hek293T, in the experiment on JEG-3 and in the experiment on OV90 was “inactive” in each case. Also, the Potency entry with PA-1, in the experiment with Tov-21-G and with Tov112D was “inactive” each time.

For the compound `CC(O)Cn1cnc2c1c(=O)n(C)c(=O)n2C` (centres undefined), the Potency result with CASKI, with Es-2, in the experiment on HeLa, in the experiment with Hek293T, in the experiment on JEG-3 and in the experiment with OV90 was “inactive” each time. Also, the Potency result in the experiment on SKOV3, with Tov-21-G and in the experiment with Tov112D was “inactive” throughout.

For the compound `COc1cc(NS(=O)(=O)c2ccc(N)cc2)ncn1`, the Potency result with CASKI, in the experiment with Es-2, with HeLa, in the experiment with Hek293T, in the experiment on JEG-3 and with OV90 was “inactive” throughout. The Potency entry in the experiment on PA-1, in the experiment with Tov-21-G and in the experiment on Tov112D was “inactive” each time.

In the case of `Cc1ccc(S(=O)(=O)NC(=O)NC2CCCC2)cc1`, the Potency entry with CASKI, in the experiment with Es-2, in the experiment with HeLa, with Hek293T, with JEG-3 and in the experiment with OV90 was “inactive” throughout. The Potency result with PA-1, in the experiment with Tov-21-G and with Tov112D was “inactive” in each case.

In the case of `COc1ccccc1N1CCN(CCCCNC(=O)c2ccc(-c3ccc(C(C)=O)cc3)cc2)CC1`, the Potency result in the experiment on CASKI, with Es-2, with HeLa, with Hek293T, with JEG-3 and with OV90 was “inactive” each time. Further, the Potency entry in the experiment on PA-1, in the experiment on Tov-21-G and in the experiment with Tov112D was “inactive” in each case.

On to `COc1ccc(C(Cl)=C(c2ccc(OC)cc2)c2ccc(OC)cc2)cc1`, for which the Potency result in the experiment on CASKI, in the experiment with Es-2, in the experiment with HeLa, in the experiment on Hek293T, in the experiment with JEG-3 and with OV90 was “inactive” throughout. The Potency entry in the experiment with PA-1, in the experiment on Tov-21-G and in the experiment on Tov112D was “inactive” throughout.

`CCCCC(CC)CN1CN(CC(CC)CCCC)CC(C)(N)C1` (centres undefined): the Potency result in the experiment on CASKI, in the experiment on Es-2, in the experiment with HeLa, in the experiment on Hek293T, in the experiment with JEG-3 and in the experiment on OV90 was “inactive” each time. Also, the Potency result with SKOV3, in the experiment with Tov-21-G and in the experiment on Tov112D was “inactive” in each case.

Consider `Nc1ccc(S(=O)(=O)NCc2ccccc2)cc1`, for which the Potency entry in the experiment on CASKI, in the experiment on Es-2, in the experiment on HeLa, with Hek293T, in the experiment on JEG-3 and with OV90 was “inactive” in each case. For the same compound, the Potency entry in the experiment with PA-1, in the experiment with Tov-21-G and with Tov112D was “inactive” in each case.

On to `CCC1Nc2cc(Cl)c(S(N)(=O)=O)cc2S(=O)(=O)N1` (centres undefined), for which the Potency entry in the experiment on CASKI, with Es-2, with HeLa, with JEG-3, in the experiment on OV90 and in the experiment on PA-1 was “inactive” in each case. Moreover, the Potency entry with SKOV3, in the experiment on Tov-21-G and with Tov112D was “inactive” throughout.

Regarding `CC[C@H](c1ccc(O)cc1)[C@@H](CC)c1ccc(O)cc1`, the Potency result in the experiment with CASKI, in the experiment on Es-2, in the experiment with HeLa, in the experiment on JEG-3, in the experiment on PA-1 and in the experiment with SKOV3 was “inactive” each time. For the same compound, the Potency result in the experiment on Tov-21-G and in the experiment with Tov112D was “inactive” throughout.

With `CC(C)Cn1cnc2c1c(=O)n(C)c(=O)n2C`, the Potency result in the experiment with CASKI, with Es-2, with Hek293T, in the experiment on JEG-3, in the experiment on OV90 and in the experiment with PA-1 was “inactive” each time. Further, the Potency entry in the experiment with SKOV3, in the experiment with Tov-21-G and in the experiment on Tov112D was “inactive” each time.

Turning to `COc1cc(N)c(Cl)cc1C(=O)NC1CCN(Cc2ccccc2)CC1`, the Potency entry in the experiment with CASKI, with Es-2, in the experiment on HeLa, with JEG-3, in the experiment on PA-1 and in the experiment with SKOV3 was “inactive” in each case. In addition, the Potency entry with Tov-21-G and with Tov112D was “inactive” each time.

In the case of `CCN(CC)CCNC(=O)c1cc(Br)c(N)cc1OC`, the Potency entry in the experiment on CASKI, in the experiment on Es-2, with HeLa, with Hek293T, with JEG-3 and in the experiment on PA-1 was “inactive” in each case. Besides, the Potency result in the experiment on SKOV3, with Tov-21-G and in the experiment with Tov112D was “inactive” each time.

As to `NS(=O)(=O)c1ccc(Cl)c(S(N)(=O)=O)c1`, the Potency entry in the experiment on CASKI, in the experiment with Es-2, in the experiment with HeLa, with Hek293T, in the experiment on JEG-3 and in the experiment on PA-1 was “inactive” in each case. In addition, the Potency result in the experiment with SKOV3, in the experiment with Tov-21-G and in the experiment on Tov112D was “inactive” in each case.

For the compound `CN1CCC(OC(c2ccccc2)c2ccccc2)CC1`, the Potency result in the experiment with CASKI, with Es-2, in the experiment on HeLa, in the experiment on Hek293T, in the experiment with JEG-3 and in the experiment on PA-1 was “inactive” throughout. Further, the Potency result with SKOV3, with Tov-21-G and with Tov112D was “inactive” each time.

Consider `O=C1OC(CN2CCOCC2)CN1/N=C/c1ccc([N+](=O)[O-])o1` (centres undefined), for which the Potency entry in the experiment with CASKI, in the experiment with Es-2, with HeLa, in the experiment with Hek293T, in the experiment on JEG-3 and in the experiment on PA-1 was “inactive” in each case. Also, the Potency entry in the experiment with SKOV3, in the experiment on Tov-21-G and in the experiment on Tov112D was “inactive” each time.

On to `C[C@H]1O[C@@H](O[C@H]2CC[C@@]3(C)[C@H](CC[C@@H]4[C@@H]3C[C@@H](O)[C@]3(C)[C@@H](C5=CC(=O)OC5)CC[C@]43O)C2)C[C@H](O)[C@@H]1O[C@H]1C[C@H](O)[C@H](O[C@H]2C[C@H](O)[C@H](O[C@@H]3O[C@H](CO)[C@@H](O)[C@H](O)[C@H]3O)[C@@H](C)O2)[C@@H](C)O1`, for which the Potency is 1.58 µM (active) with CASKI; 447 nM (active) with Es-2; 0.355 µM (active) in the experiment on HeLa; 355 nM (active) in the experiment with Hek293T; 1.58 µM (active) in the experiment on OV90; 316 nM (active) in the experiment on PA-1. Moreover, the values for the Potency in the experiment on SKOV3, with Tov-21-G and with Tov112D were 282 nM (active), 316 nM (active) and 316 nM (active), respectively.

In the case of `O=[N+]([O-])c1ccc(/C=N\O)o1`, the Potency entry in the experiment with CASKI, with Es-2, with HeLa, in the experiment with Hek293T, in the experiment with JEG-3 and with PA-1 was “inactive” each time. The Potency result in the experiment on SKOV3, with Tov-21-G and with Tov112D was “inactive” throughout.

Consider `CC1(COc2ccc(CC3SC(=O)NC3=O)cc2)CCCCC1` (centres undefined), for which the Potency entry in the experiment with CASKI, with Es-2, in the experiment on HeLa, in the experiment on Hek293T, in the experiment on JEG-3 and with PA-1 was “inactive” in each case. The Potency entry in the experiment on SKOV3, in the experiment on Tov-21-G and with Tov112D was “inactive” throughout.
